# Assay outcomes from PubChem BioAssay.
# Sampled rows, rich in hits. Any-hit rate of the full collection: about 9.2%.
# ELG1 genotox: qHTS screen for small molecules that induce genotoxicity in human embryonic kidney (HEK293T) cells expressing luciferase-tagged ELG1; HEK293T ELG1-luciferase reporter, luminescence, 16 h; Potency, µM (titrated, usually from 46 µM), inactives show at the top dose activity change, positive = activation, most hits filed as activators; 330,000 tested, 1.3% active; AID 504466, 2011; further: % of control where 0% means no effect; nearly all actives have a fitted effect of over 60% in size
#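 DMSO vehicle served as control against compound-treated ELG1-luciferase HEK293T cells; exposure lasted 16 hr at 37 °C and 5% CO2, followed by ONE-Glo luminescence detection after 30 min.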
# FLuc modulator: qHTS profiling assay for firefly luciferase inhibitor/activator using purifed enzyme and Km concentrations of substrates (counterscreen for miR-21 project); Luciferin 4-monooxygenase (Photinus pyralis), P08659; purified FLuc, Km substrates, luminescence inhibition; Potency, µM (series often up to 57.5 µM), without a hit: at the highest dose activity change, negative = inhibition, usual class: inhibitors; 360,000 tested, 6.9% active;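 further: plate controls were vehicle for no effect and reference inhibitor for full effect; nearly all actives have a fitted effect of over 55% in size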
# Target sequence (P08659 whole entry, looked up): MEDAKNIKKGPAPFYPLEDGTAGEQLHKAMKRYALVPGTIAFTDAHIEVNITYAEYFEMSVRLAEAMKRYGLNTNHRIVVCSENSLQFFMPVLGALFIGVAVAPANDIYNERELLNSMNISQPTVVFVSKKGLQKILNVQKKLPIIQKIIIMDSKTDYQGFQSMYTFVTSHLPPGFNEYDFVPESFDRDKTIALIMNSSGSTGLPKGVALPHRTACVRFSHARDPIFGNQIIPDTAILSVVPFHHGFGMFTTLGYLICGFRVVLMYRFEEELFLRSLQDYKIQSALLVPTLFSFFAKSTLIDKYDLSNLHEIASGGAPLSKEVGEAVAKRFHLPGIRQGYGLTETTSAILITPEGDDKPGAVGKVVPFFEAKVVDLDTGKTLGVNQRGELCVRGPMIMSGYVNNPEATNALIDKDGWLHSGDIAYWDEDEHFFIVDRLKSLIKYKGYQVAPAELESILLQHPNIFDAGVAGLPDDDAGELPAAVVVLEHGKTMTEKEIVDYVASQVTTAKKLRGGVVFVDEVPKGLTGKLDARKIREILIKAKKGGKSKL
#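 Biochemical qHTS of compounds, final roughly 60 µM downward over six points, against 10 nM purified firefly luciferase using Km concentrations of substrates (10 uM D-luciferin, 10 uM ATP) in Tris acetate pH 7.5 buffer; luminescence output.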
# Rab9 promoter act: qHTS Assay for Rab9 Promoter Activators; AID 485297, 2010; Potency, µM (titrated, usually from 9.22 µM), for inactives: at the highest dose activation, negative = inhibition, hits mostly activators; Huh7 Rab9 promoter-luciferase reporter, luminescence, 24 h; 320,000 tested, 2.8% active; further: % of control where 0% means no effect; nearly all actives have a fitted effect of over 60% in size
#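 Using Huh7 cells stably transfected with Rab9 promoter–luciferase, compounds were incubated 24 h at 37 °C, 5% CO2; luciferase luminescence was read 10 min after reagent addition.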
# ELG1 repair inh: qHTS screen for small molecules that inhibit ELG1-dependent DNA repair in human embryonic kidney (HEK293T) cells expressing luciferase-tagged ELG1; HEK293T ELG1-luciferase reporter, luminescence, 16 h; DNA damage induced by 5-fluorouridine; Potency, µM (series often up to 46.1 µM), for inactives: at the highest dose activity change, negative = inhibition, hits mostly inhibitors; 330,000 tested, 2.3% active; AID 504467, 2011; further: on the % scale 0 is the no-effect control and ±100 the full control effect; nearly all actives have a fitted effect of over 55% in size
#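 Cells (2,000 per well) received 5-fluorouridine plus test compound or DMSO and were incubated 16 hr at 37 °C, 5% CO2. Luciferase activity was read by luminescence 30 min after ONE-Glo addition; signal suppression marked inhibition of damage-induced ELG1 function.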
# NPC1 prom act: qHTS Assay for NPC1 Promoter Activators. Huh7 NPC1 promoter luciferase reporter, 24 h. Potency, µM (highest dose often 9.22 µM), for the others: top-dose activation, actives largely listed as activators. 320,000 tested, 2.4% active. AID 485313, 2010; further: % of control where 0% means no effect; nearly all actives have a fitted effect of over 60% in size
#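 Cells: Huh7 expressing luciferase under the NPC1 promoter, 1500/well. Seeded 2 h, compound added, incubated 24 h at 37 °C. Luciferase reagent, 10 min ambient, then luminescence.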
# SMN2 splice enh: qHTS Assay for Enhancers of SMN2 Splice Variant Expression; HEK293 SMN2-luciferase splicing reporter, luminescence, 30-36 h; Potency, µM (doses to about 46.1 µM), for inactives: at the top dose activity change, positive = activation, usual class: activators; 210,000 tested, 2.8% active; AID 1458, 2008; further: % of control where 0% means no effect; nearly all actives have a fitted effect of over 55% in size
#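 qHTS luciferase splicing reporter: luminescence rises when SMN2 exon 7 is included in transfected HEK293 cells. Compound exposure lasted 30-36 h at 37C, with 4.5 mM final sodium butyrate as control, followed by a ONE-Glo read.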
# * = called active by the depositor; ? = inconclusive; nt = no result given. The call rests on the fitted dose curve; in most records, active means well fitted curve in the direction sought with a large enough effect; inconclusive means small, poorly fitted or top-dose-only effect, or another doubt; inactive means no such curve, though single readings can be large; an effect the other way counts as inactive or inconclusive. Potency means the concentration at half of the fitted maximal effect.
SMILES,ELG1 genotox,FLuc modulator,Rab9 promoter act,ELG1 repair inh,NPC1 prom act,SMN2 splice enh
COCC(C)NC(=O)CSc1ncnc2sc(-c3ccccc3)cc12 (configuration not stated),-7%,?,-3%,1%,-3%,nt
CCOC(=O)c1cnn2c(C)cc(-c3ccc(F)cc3)nc12,?,12µM*,3.5µM*,?,2.8µM*,11µM*
CC(C)(C)c1ccc(-c2nc(N)nc(N)n2)cc1,?,2.1µM*,?,?,?,nt
CC(C)(C)Cc1nnc(NC(=O)c2ccc3c(c2)OCO3)s1,?,?,2.2µM*,?,2.2µM*,nt
O=C(O)c1ccc(/C=C2\SC(=S)N(Nc3ccccc3)C2=O)cc1,9%,?,1%,10%,-3%,nt
O=C(NCc1ccccc1)C(=O)Nc1nc(C23CC4CC(CC(C4)C2)C3)cs1,-4%,-6%,-5%,?,-1%,-14%
Cc1cccc(NC(=S)NNC(=O)c2cccc([N+](=O)[O-])c2)c1,-2%,?,2%,-6%,-5%,nt
CS(=O)(=O)NCc1ccc(C(=O)NCCOc2ccccc2)cc1,?,19µM*,3.5µM*,?,4µM*,11µM*
O=C(C1CCCN(S(=O)(=O)c2cc(Cl)ccc2Cl)C1)N1CCOCC1 (configuration not stated),-6%,0%,-9%,-3%,1%,nt
O=C(N/N=C/c1ccc2c(c1)OCO2)c1cc(-c2ccco2)nc2ccccc12,6%,0.85µM*,-6%,1%,-18%,nt
C(=C\c1nc(N2CCCCCC2)c2ccccc2n1)/c1ccccc1,0%,8.5µM*,7%,-3%,-1%,nt
COC(=O)c1cc(S(=O)(=O)N2CCN(c3ccc(F)cc3)CC2)c[nH]1,-2%,-2%,-3%,-4%,0%,nt
C[C@@]12CC[C@H]3OC(=O)C=C3C1CC[C@@]13CC(CCC12)[C@](CO)(O[C@H]1O[C@H](CO)[C@@H](O)[C@H](O)[C@H]1O)C3 (some centres not stated),6%,0%,2%,-1%,1%,nt
C(=N\Nc1ncnc2ccccc12)/c1ccccc1,?,3µM*,2.8µM*,?,29%,16µM*
COc1cc2ncnc(NCCCN3CCOCC3)c2cc1OC,4%,0%,-2%,11%,-4%,nt
CC(=O)COc1ccc2c3c(c(=O)oc2c1C)CCCCC3,7.3µM*,-18%,?,?,?,?
CC1CCN(C(=O)c2ccc3ccccc3c2)CC1,?,12µM*,2.5µM*,?,3.5µM*,nt
CC(=O)CSc1nc2c(c(=O)[nH]c(=O)n2C)n1Cc1cccc(Br)c1,21µM*,1%,0%,?,-1%,nt
COc1ccccc1N1CCN(C(=O)/C=C/c2ccccc2)CC1,2%,1%,-1%,10%,8%,12%
Cc1c(C(=O)N2CCN(c3ccc(F)cc3)CC2)sc2ncnc(N3CCN(c4ccccn4)CC3)c12,-14%,0%,-1%,6.5µM*,-2%,nt
O=C(NCc1ccncc1)C(=O)N/N=C/c1ccc(OCc2ccccc2)cc1,?,2%,-2%,?,-8%,4%
S=C(Nc1ccc(Br)cc1)N1CCCC1,12%,15µM*,3%,?,16%,8.9µM*
O=C(CC(c1ccco1)S(=O)(=O)c1ccccc1)c1ccc(F)cc1 (configuration not stated),1%,19µM*,-1%,20%,0%,13%
Nc1cc(-c2cccc([N+](=O)[O-])c2)[nH]n1,-3%,2%,1%,-1%,0%,10%
CC1C/C(=C/c2ccccn2)C(=O)/C(=C/c2ccccn2)C1 (configuration not stated),-17%,-11%,-43%,4.6µM*,-42%,-76%
SMILES,ELG1 genotox,FLuc modulator,Rab9 promoter act,ELG1 repair inh,NPC1 prom act,SMN2 splice enh
COCCn1c(-c2ccc(Br)cc2)csc1=Nc1cccnc1,-8%,-9%,-12%,12µM*,-13%,-38%
Cc1ccc(NC(=O)C(=O)c2c[nH]c3ccccc23)cc1,?,1.5µM*,0.79µM*,?,0.63µM*,nt
COc1ccc(S(=O)(=O)n2ccnc2C)c(C)c1C,0%,-3%,3%,1%,-7%,nt
COc1ccccc1C1OC2=C(Nc3ccc([N+](=O)[O-])cc3N2)C1=O (configuration not stated),-11%,-1%,-7%,23µM*,1%,nt
CCC(C)NC(=O)c1ccc2c(Cl)c3c(nc2c1)CCC3 (configuration not stated),?,4.8µM*,2.5µM*,?,2.8µM*,nt
c1ccc(Cc2ccc(OCCn3cncn3)cc2)cc1,?,1%,0%,0%,-3%,-28%
CN(C)c1nc(-c2ccc([N+](=O)[O-])cc2)cs1,12µM*,12µM*,?,?,28%,-12%
O=C(Nc1ccc2c(c1)OCO2)c1ccc(=O)[nH]n1,10%,?,?,?,28%,nt
Cc1sc2ncnc(SCC(=O)c3ccc(O)cc3O)c2c1C,0%,8%,-2%,2%,1%,nt
O=C(N/N=C/c1ccccn1)c1cc(-c2cccc3ccccc23)n[nH]1,-4%,?,3%,-26%,7%,23%
Cc1ccc(NC(=O)Cc2cccs2)cc1Cl,10%,19µM*,?,?,25%,nt
CC(=O)N1CCN(c2csc3ccc(Br)cc3c2=O)CC1,nt,15µM*,nt,nt,nt,nt
C=CCNc1nc(-c2ccc(O)c(C(N)=O)c2)cs1,?,?,4%,?,2%,3%
